T1: S100A11 5-105 S_100+EF-hand_1 (domain begin residue: 5, domain end residue: 105), P31949
T1 chain: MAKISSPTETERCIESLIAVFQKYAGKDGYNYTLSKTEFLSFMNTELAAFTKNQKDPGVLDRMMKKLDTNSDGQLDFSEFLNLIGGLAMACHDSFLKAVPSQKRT

T2: SHC1 149-317 PID (domain begin residue: 149, domain end residue: 317), P29353
T2 chain: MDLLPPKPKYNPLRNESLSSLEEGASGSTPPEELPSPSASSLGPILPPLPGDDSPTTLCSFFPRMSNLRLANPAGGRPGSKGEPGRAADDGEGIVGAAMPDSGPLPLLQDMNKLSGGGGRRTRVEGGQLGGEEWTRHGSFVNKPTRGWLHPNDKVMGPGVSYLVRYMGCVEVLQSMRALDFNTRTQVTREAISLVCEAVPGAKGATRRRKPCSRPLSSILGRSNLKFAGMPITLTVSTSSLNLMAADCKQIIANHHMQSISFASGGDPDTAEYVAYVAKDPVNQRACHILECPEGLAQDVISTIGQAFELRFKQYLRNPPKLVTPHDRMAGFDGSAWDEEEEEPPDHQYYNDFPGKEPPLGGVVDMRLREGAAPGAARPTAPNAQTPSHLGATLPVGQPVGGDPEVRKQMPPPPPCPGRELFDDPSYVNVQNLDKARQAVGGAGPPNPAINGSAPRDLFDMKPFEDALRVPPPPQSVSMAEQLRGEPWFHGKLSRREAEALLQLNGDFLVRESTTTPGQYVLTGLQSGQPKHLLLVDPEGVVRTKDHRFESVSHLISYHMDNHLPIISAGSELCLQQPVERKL

T3: RBM17 298-401 RRM_1 (domain begin residue: 298, domain end residue: 401), Q96I25
T3 chain: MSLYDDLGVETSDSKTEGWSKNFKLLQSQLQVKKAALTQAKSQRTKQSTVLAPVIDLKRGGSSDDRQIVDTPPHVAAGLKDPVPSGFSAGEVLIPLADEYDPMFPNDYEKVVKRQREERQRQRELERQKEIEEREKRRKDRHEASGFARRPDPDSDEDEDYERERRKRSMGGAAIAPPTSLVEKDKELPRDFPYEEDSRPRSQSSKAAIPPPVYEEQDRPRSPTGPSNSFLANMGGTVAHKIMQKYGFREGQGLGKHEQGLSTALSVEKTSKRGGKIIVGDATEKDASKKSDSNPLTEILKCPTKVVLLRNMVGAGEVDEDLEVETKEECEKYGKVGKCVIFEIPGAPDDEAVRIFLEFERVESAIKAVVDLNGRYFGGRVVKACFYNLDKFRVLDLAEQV

T4: SFN 1-236 14-3-3 (domain begin residue: 1, domain end residue: 236), P31947
T4 chain: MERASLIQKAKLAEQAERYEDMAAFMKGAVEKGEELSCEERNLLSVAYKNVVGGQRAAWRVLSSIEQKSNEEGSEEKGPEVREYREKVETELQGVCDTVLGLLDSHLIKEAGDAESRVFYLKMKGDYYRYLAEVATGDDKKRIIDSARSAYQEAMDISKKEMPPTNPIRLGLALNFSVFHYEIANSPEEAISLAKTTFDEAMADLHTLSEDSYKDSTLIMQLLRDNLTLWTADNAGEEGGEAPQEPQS

T5: RXRB 298-533 Hormone_recep (domain begin residue: 298, domain end residue: 533), P28702
T5 chain: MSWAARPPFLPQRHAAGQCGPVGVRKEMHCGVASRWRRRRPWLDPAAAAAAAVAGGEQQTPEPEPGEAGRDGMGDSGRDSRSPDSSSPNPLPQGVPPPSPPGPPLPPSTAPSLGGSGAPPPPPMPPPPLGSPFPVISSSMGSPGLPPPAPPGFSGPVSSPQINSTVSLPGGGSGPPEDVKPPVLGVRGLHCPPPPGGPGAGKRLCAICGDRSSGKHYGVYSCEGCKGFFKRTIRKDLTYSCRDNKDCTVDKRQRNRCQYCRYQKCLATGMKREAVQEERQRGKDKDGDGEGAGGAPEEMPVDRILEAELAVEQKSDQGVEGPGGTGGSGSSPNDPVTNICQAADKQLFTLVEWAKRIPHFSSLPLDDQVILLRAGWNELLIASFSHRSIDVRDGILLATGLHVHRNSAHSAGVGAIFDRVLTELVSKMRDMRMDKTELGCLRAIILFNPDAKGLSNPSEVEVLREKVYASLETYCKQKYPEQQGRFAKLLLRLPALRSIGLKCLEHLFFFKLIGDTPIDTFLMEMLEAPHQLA

T6: RORB 212-470 Hormone_recep (domain begin residue: 212, domain end residue: 470), Q92753
T6 chain: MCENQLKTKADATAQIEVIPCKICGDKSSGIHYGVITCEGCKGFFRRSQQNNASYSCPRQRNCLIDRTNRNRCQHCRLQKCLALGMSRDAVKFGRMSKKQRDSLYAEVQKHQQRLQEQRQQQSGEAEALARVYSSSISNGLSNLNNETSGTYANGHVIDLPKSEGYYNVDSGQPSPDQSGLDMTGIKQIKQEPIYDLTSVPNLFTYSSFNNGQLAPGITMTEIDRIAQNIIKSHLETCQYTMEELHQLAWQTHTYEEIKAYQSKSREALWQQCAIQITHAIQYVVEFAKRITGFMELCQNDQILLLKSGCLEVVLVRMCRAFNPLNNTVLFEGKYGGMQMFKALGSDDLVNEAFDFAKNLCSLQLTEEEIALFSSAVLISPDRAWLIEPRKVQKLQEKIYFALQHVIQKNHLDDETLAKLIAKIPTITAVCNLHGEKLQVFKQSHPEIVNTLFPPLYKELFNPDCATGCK

B1: unnamed (peptide)
chain: IFYWDFESQTWTMSAP
B2: unnamed (peptide)
chain: MWGGEDDLVQAWLEQF
B3: unnamed (peptide)
chain: MEQWWHGEDIMWHWWE
B4: unnamed (peptide)
chain: PKWEFFQDHTQDHHNQ
B5: unnamed (peptide)
chain: YRWDRQPSQEAVSSKY
B6: unnamed (peptide)
chain: YIHDWEMFEHWENLWG
B7: unnamed (peptide)
chain: YIQDWEMMDVWNTLVG
B8: unnamed (peptide)
chain: YVTDLEMIETWNKFIN
B9: unnamed (peptide)
chain: EVEDMQWLEENWLVFW
B10: unnamed (peptide)
chain: DWVLYKEWVPQWPHNF
B11: unnamed (peptide)
chain: YWTWDDFQEMFLRLER
B12: unnamed (peptide)
chain: LEEHWQWWVDDMMPME
B13: unnamed (peptide)
chain: EEMPWYFIEDWEMEMY
B14: unnamed (peptide)
chain: YNFPMDWDQIPITWPQ
B15: unnamed (peptide)
chain: ESNEMWEWVMNQAHVW
B16: unnamed (peptide)
chain: WEHHGWWTFWEEAPEQ
B17: unnamed (peptide)
chain: IEQAELIWMEYKKQTK
B18: unnamed (peptide)
chain: VWEDWTYMEDWEMMVF
B19: unnamed (peptide)
chain: TPTDTAESIWEMYKKM
B20: unnamed (peptide)
chain: TDMEYWEPFTDEELSM
B21: unnamed (peptide)
chain: YPEHQWLEQHMFQTVQ
B22: unnamed (peptide)
chain: WELSDYTLIQAYDQIM
B23: unnamed (peptide)
chain: AQMAPRWDQMQPVMVE
B24: unnamed (peptide)
chain: QIEYWNSMEQTWVQSQ
B25: unnamed (peptide)
chain: LDHMNWPEHDWLWATM
B26: unnamed (peptide)
chain: WQWNGVWPDIIWVQVE
B27: unnamed (peptide)
chain: YYVLDSEMETIWQSIL
B28: unnamed (peptide)
chain: VSWWDDGLVYDWMSEF
B29: unnamed (peptide)
chain: HMAWDVIWDNIYLADS

Each binder was assayed against RBBP5 2-538 WD40 (domain begin residue: 2, domain end residue: 538), Q15291 (assay: phage ELISA signal ratio (GST-PRM binding over GST background); higher = stronger binding of peptide-phage to the PRM).
Sequence of RBBP5 2-538 WD40 (domain begin residue: 2, domain end residue: 538), Q15291 (Q15291 whole entry, the tested form may be a part): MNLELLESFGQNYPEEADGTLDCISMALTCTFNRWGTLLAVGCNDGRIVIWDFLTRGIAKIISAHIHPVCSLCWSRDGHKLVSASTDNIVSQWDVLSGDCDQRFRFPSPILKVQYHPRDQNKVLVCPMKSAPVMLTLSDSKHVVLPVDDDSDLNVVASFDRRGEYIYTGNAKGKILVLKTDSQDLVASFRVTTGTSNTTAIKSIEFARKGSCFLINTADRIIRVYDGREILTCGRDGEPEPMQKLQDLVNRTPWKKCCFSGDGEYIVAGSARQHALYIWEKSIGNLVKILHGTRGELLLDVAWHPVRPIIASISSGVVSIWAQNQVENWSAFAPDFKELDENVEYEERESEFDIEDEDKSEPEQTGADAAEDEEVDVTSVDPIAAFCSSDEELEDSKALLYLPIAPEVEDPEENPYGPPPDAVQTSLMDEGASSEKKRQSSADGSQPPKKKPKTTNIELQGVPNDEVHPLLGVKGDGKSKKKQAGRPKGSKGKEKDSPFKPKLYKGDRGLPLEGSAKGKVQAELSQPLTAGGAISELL
Summary of the method: (§1)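 Human peptide recognition domains were expressed in 96-well plates as fusions to the C-terminus of glutathione S-transferase (GST) and selected against an M13 phage library displaying randomized hexadecapeptides, cysteine-free and glycine-flanked, on the gene-8 major coat protein. Five selection rounds were run, and approximately 48 individual clones from rounds 4 and 5 were tested by phage ELISA. Each value is the ELISA signal on the GST-domain fusion divided by the signal on GST alone. Positive clones were sequenced.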
For B1, the “phage ELISA signal ratio” value was 3.49.
In the case of B24, the “phage ELISA signal ratio” value is reported as 9.82.

What follows are binders tested against RPA1 2-121 Rep-A_N (domain begin residue: 2, domain end residue: 121), P27694 in the same assay as above.
Sequence of RPA1 2-121 Rep-A_N (domain begin residue: 2, domain end residue: 121), P27694 (P27694 whole entry): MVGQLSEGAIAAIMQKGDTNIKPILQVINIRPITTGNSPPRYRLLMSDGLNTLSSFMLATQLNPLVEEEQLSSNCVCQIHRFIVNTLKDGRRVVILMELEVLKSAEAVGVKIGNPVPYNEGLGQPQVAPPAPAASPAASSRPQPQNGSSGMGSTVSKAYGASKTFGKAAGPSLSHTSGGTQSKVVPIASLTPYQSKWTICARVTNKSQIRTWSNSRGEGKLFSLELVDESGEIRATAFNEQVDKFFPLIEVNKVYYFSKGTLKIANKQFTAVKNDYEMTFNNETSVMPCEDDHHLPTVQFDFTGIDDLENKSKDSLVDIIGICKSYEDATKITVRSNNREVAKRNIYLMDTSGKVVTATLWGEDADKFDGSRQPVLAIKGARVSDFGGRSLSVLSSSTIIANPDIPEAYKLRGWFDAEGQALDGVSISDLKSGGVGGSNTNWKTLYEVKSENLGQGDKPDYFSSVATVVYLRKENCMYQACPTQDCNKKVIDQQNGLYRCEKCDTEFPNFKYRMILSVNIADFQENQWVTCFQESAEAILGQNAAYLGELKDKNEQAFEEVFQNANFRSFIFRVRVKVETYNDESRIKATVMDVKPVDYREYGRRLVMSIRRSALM
Summary of the method: as §1
B2 was tested, and the “phage ELISA signal ratio” value was 9.46.
In the case of B6, the “phage ELISA signal ratio” value is reported as 9.27.
B7 was tested, and the “phage ELISA signal ratio” value was 18.
For B8, the “phage ELISA signal ratio” value was 16.4.
B9 was tested, and the “phage ELISA signal ratio” value was 12.
For B13, the “phage ELISA signal ratio” value was 10.6.
In the case of B18, the “phage ELISA signal ratio” value is reported as 14.3.
In the case of B20, the “phage ELISA signal ratio” value is reported as 10.
For B22, the “phage ELISA signal ratio” value was 13.8.
B27 was tested, and the “phage ELISA signal ratio” value was 15.3.
B28 was tested, and the “phage ELISA signal ratio” value was 16.5.

Biological target: T1, S100A11 5-105 S_100+EF-hand_1 (domain …
Assay: as above
Summary of the method: as §1
B3 was tested, and the “phage ELISA signal ratio” value was 3.64.
B11 was tested, and the “phage ELISA signal ratio” value was 4.97.

Biological target: T2, SHC1 149-317 PID (domain begin residue: …
Assay: as above
Summary of the method: as §1
B4 was tested, and the “phage ELISA signal ratio” value was 6.37.
B12 was tested, and the “phage ELISA signal ratio” value was 4.84.

Biological target: T3, RBM17 298-401 RRM_1 (domain begin …
Assay: as above
Summary of the method: as §1
In the case of B5, the “phage ELISA signal ratio” value is reported as 4.04.
With B23 the “phage ELISA signal ratio” value was 5.16.

Biological target: T4, SFN 1-236 14-3-3 (domain begin residue: …
Assay: as above
Summary of the method: as §1
B10 was tested, and the “phage ELISA signal ratio” value was 17.1.

The binders below were run against SETD1A 2-220 RRM_1 (domain begin residue: 2, domain end residue: 220), O15047 in the same assay as above.
Sequence of SETD1A 2-220 RRM_1 (domain begin residue: 2, domain end residue: 220), O15047 (O15047 whole entry): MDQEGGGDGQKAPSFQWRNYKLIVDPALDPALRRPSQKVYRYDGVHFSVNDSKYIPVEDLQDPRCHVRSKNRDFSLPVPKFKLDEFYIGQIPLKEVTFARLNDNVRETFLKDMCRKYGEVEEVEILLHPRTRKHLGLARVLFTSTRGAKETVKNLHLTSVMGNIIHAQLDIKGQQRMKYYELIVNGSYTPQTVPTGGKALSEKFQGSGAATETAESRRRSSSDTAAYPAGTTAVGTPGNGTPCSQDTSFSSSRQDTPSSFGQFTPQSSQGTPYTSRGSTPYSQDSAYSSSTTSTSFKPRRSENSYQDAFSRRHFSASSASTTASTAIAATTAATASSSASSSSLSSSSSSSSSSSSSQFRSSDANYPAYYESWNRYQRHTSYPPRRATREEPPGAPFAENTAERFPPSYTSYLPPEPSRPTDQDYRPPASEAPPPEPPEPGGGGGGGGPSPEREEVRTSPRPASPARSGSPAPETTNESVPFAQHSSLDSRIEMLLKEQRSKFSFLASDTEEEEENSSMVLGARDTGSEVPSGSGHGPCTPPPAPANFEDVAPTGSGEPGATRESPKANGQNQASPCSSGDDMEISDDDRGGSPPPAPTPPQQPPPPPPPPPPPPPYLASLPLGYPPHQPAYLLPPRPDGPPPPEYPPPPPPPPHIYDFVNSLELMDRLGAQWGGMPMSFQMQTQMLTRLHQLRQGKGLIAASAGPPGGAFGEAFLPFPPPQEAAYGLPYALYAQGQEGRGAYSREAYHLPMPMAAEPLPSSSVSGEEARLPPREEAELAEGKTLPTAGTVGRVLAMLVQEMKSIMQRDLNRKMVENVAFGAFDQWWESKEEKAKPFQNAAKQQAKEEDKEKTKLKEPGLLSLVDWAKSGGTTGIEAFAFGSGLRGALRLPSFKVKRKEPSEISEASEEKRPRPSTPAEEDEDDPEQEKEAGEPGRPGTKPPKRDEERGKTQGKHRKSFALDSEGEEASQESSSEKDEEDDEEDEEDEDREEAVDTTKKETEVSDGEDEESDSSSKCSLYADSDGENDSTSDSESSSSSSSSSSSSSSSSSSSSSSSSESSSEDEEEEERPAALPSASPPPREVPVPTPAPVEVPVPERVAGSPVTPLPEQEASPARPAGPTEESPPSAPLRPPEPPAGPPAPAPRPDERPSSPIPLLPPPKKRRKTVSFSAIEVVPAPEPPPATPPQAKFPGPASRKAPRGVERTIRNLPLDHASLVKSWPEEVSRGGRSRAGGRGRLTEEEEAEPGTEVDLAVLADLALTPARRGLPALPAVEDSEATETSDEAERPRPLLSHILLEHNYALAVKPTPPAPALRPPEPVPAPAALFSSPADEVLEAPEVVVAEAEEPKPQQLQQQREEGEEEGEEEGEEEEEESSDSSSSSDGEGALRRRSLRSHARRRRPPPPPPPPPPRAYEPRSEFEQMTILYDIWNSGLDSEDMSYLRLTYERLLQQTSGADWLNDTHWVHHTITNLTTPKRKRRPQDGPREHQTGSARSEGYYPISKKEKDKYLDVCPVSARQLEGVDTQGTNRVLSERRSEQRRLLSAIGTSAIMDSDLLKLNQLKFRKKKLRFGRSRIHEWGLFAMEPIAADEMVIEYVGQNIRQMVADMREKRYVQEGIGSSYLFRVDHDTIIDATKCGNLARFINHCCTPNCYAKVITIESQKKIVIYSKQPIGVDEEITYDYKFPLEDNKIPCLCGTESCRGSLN
Summary of the method: as §1
For B14, the “phage ELISA signal ratio” value was 6.17.
For B29, the “phage ELISA signal ratio” value was 4.42.

Biological target: T5, RXRB 298-533 Hormone_recep (domain …
Assay: as above
Summary of the method: as §1
With B15 the “phage ELISA signal ratio” value was 11.2.
In the case of B17, the “phage ELISA signal ratio” value is reported as 6.73.
For B19, the “phage ELISA signal ratio” value was 28.
B21 was tested, and the “phage ELISA signal ratio” value was 14.3.
In the case of B25, the “phage ELISA signal ratio” value is reported as 16.1.

Biological target: T6, RORB 212-470 Hormone_recep (domain …
Assay: as above
Summary of the method: as §1
With B16 the “phage ELISA signal ratio” value was 4.7.

Each binder was assayed against RPA2 202-270 RPA_C (domain begin residue: 202, domain end residue: 270), P15927 in the same assay as above.
Sequence of RPA2 202-270 RPA_C (domain begin residue: 202, domain end residue: 270), P15927 (P15927 whole entry): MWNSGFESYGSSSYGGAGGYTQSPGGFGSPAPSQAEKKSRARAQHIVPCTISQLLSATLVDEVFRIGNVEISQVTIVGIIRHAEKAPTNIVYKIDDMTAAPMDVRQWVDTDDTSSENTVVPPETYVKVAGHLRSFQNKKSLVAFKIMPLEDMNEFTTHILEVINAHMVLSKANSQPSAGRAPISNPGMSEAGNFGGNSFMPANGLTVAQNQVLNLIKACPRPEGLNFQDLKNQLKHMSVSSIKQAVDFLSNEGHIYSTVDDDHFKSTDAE
Summary of the method: as §1
With B26 the “phage ELISA signal ratio” value was 7.24.
